# Results as given in PubChem BioAssay.
# Experiment: reversal of MRP1-mediated doxorubicin resistance, pilot screen, H69AR cells, doxorubicin co-treatment (AID 601)
# Conditions: H69AR cells + 2 uM doxorubicin, CellTiter-Glo, 72 h; measured here: viability with 2 uM doxorubicin; at 10 µM; stronger effect = lower value
row,SMILES,viability
1,CCN(CC)S(=O)(=O)c1ccc2oc(C(=O)O)c(C)c2c1,92.2%
2,COCCN1CN(S(=O)(=O)c2ccccc2)c2nc3ccccc3nc21,101%
3,COc1ccc(S(=O)(=O)NCc2ccc(C(=O)O)cc2)cc1,106%
4,Cc1ccc2c(c1)sc1ncc(NC(=O)c3ccccc3)c(=O)n12,88.3%
5,CCOC(=O)N1CCC(N2C(=O)c3ccccc3C2Nc2cccnc2)CC1 (stereo not given),85.6%
6,CCCCOC(=O)CSc1nc2c(cc1C#N)C(=O)CC(C)(C)C2,89.4%
7,CN(C)c1cccc(NC(=O)CCc2ccccc2)c1,102%
8,CCc1nc(N[C@@H](Cc2c[nH]c3ccccc23)C(=O)O)c2oc3ccccc3c2n1,96.7%
9,O=C(CSc1nnc(C2COc3ccccc3O2)o1)N1CCCc2ccccc21 (stereo not given),95.5%
10,COc1ccc(CCNc2oc(-c3ccccc3OC)nc2C#N)cc1,94.8%
11,CCCn1c(SCC(=O)NC(C)(C)C)nnc1C(C)C,89.1%
12,COc1cc(N=c2ssnc2Cl)cc(OC)c1,4.61%
13,COCCn1c(=O)[nH]c2cc(C(=O)N3CCN(Cc4ccc5c(c4)OCO5)CC3)ccc2c1=O,94.9%
14,CCCCCC1CC(CC#CCN2CCOCC2)C(=O)O1 (stereo not given),92.6%
15,CC(NC(=O)c1ccco1)c1ccc2c(c1)OCCO2 (stereo not given),87.1%
16,Cn1c(=O)[nH]c(=O)c2c1nc(N1CCCCCC1)n2CCCSc1nc2ccccc2o1,43.7%
17,O=S(=O)(c1ccc(S(=O)(=O)N(Cc2ccco2)Cc2ccccc2Cl)cc1)N1CCCC1,64.2%
18,CCOC(=O)c1[nH]c(C)c(C(=O)Nc2ccccc2F)c1C,67.1%
19,C=CCN(CC=C)C(=O)CN1C(=O)c2ccccc2C1=O,92.1%
20,COc1ccccc1C(=O)NC(C)C(c1cccs1)N1CCN(C)CC1 (stereo not given),91.5%

row,SMILES,viability
1,O=C(CSc1nnnn1C1CCCC1)N1CCN(C(=O)c2ccco2)CC1,103%
2,Cc1ccccc1-c1nc(CS(=O)(=O)CC(=O)N(C)C2CCCCC2)c(C)o1,92.2%
3,O=S(=O)(c1ccc(OCC(O)CN2CCN(c3ccccc3)CC2)cc1)N1CCOCC1 (stereo not given),91.2%
4,O=C(C1CCCO1)N1CCN(C(c2ccccc2)c2ccccc2)CC1 (stereo not given),89.5%
5,CCn1nnnc1SCC(=O)N1CCOCC1,86.3%
6,CC(NC(=O)c1ccc2c(c1)OCO2)C(c1cccs1)N1CCOCC1 (stereo not given),91.1%
7,CCC12CN3CC(CC)(CN(C1)C3c1ccc(OC(C)C)cc1)C2=O (stereo not given),94.6%
8,O=C1CCC(c2ccccc2)N1C(=O)c1cccnc1 (stereo not given),90.2%
9,CCOC(=O)CSc1nnc(CNC(=O)c2cccs2)n1-c1cc(OC)ccc1OC,88.3%
10,Cn1c(=O)c2c(nc(NCc3ccco3)n2C/C=C/c2ccccc2)n(C)c1=O,96.1%
11,O=C(CS(=O)(=O)c1cn(Cc2ccc(Cl)cc2)c2ccccc12)N1CCOCC1,88.6%
12,CCN(C(=O)CN1CCN(c2ccccc2OC)CC1)c1c(N)n(Cc2ccccc2)c(=O)[nH]c1=O,90.8%
13,CCn1c(CNc2ccc(C)cc2)nnc1SCC(=O)NCc1ccccc1,87.6%
14,CCOC(=O)N1CCC(NC(=O)C2CCCN2C(=O)OCc2ccccc2)CC1 (stereo not given),93%
15,Cc1ccc(-c2nnc(-c3ccc(Br)cc3)o2)o1,84.5%
16,CN(C)S(=O)(=O)c1ccc(C(=O)N2CCCC2c2nc3ccccc3s2)cc1 (stereo not given),92.9%
17,CC(=O)c1c(OCC(=O)O)ccc2c(C)cc(=O)oc12,88.7%
18,Cc1ccc2cc(C(c3nnnn3CC3CCCO3)N3CCc4ccccc4C3)c(=O)[nH]c2c1 (stereo not given),102%
19,O=C(c1ccccc1)N1CCN(CC2CC=CCC2)CC1 (stereo not given),93.5%
20,Cc1ccccc1-c1nc(CS(=O)(=O)CC(=O)NCc2ccccc2)c(C)o1,90.4%
